Source: PubChem
Rows were chosen to be rich in hits. Some 2.8% of all compounds tested hit in one or more screens of this group.
SIRT5 inh: SIRT5 desuccinylase inhibitors, primary screen, biochemical, fluorescence imaging, single point, set 5; NAD-dependent protein deacylase sirtuin-5, mitochondrial (Homo sapiens), Q9NXA8; Purified SirT5, succinyl-peptide AMC, trypsin-coupled fluorescence; inhibition, % at 15 µM; actives 1.1% (n = 330,000); AID 652115, 2013; in the data active = inhibition above about 15%
Target sequence (Q9NXA8 whole entry, looked up): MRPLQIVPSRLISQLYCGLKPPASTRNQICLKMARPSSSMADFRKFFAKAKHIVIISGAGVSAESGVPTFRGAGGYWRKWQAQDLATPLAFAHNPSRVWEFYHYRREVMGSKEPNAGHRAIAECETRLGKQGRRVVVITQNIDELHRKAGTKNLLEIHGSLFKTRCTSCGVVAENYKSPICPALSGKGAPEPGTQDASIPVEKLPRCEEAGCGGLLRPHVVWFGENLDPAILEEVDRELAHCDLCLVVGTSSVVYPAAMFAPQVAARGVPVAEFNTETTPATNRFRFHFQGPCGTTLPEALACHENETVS
CDK5 inh: inhibitors of human CDK5/p35 kinase, primary screen, biochemical, single concentration; Recombinant CDK5/p35, ADP-Glo luminescence, 60 min; actives 0.01% (n = 330,000); Cyclin-dependent kinase 5 (Homo sapiens) + Cyclin-dependent kinase 5 activator 1 (Homo …; inhibition, % at 10 µM;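 active = highest replicate inhibition of at least 50% and at least 75% of replicates reaching 50%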;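 note: plate controls were DMSO neutral control for no effect and GW8510 at 10 µM for full effect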
dFosB activator: activators of delta FosB homodimer, primary screen, biochemical, fluorescence polarization, TAMRA-CDK5 oligo, single point; Protein FosB (Mus musculus), P13346; purified delta FosB; percent of positive-control signal above neutral wells; activation, % at 25 µM; actives 0.99% (n = 340,000); AID 493131, 2011;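 active = mean activation above about 17%, with every replicate also reaching it, limit read from the data, passing the limit was not always enough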
Target sequence (P13346 whole entry, looked up): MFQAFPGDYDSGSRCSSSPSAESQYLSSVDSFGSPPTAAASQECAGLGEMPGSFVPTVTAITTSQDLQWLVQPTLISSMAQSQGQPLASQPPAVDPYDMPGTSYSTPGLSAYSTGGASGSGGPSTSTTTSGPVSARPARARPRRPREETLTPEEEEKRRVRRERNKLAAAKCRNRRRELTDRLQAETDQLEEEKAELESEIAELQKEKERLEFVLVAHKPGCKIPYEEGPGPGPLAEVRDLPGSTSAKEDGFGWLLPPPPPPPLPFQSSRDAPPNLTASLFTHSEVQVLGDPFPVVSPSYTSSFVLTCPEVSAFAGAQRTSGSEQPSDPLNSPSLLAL
FGF22 binding-1: binders of human FGF22 protein, primary screen, FGF22 synaptogenesis inhibitor project, biophysical, thermal shift, single point. Fibroblast growth factor 22 (Homo sapiens), Q9HCT0. actives 1.5% (n = 340,000). recombinant FGF22 thermal shift, SYPRO orange fluorescence; percent of sucrose octasulfate shift, DMSO zero. AID 651658, 2012. activity (Tm shift, normalised), % at 9.99 µM;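 active = mean Tm shift, scaled 0 neutral to 100 positive control, at about 1.3% or above, every replicate too, limit read from the data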
PglD DTNB: C. jejuni PglD acetyltransferase inhibitors, primary screen, biochemical, DTNB colorimetric, single point; purified PglD enzyme, DTNB colorimetric CoA detection; inhibition, % at 12.5 µM; actives 0.098% (n = 360,000); in the data active = inhibition above about 16%, passing the limit was not always enough
PvdQ acylase: P. aeruginosa PvdQ acylase inhibitors, primary screen, biochemical, fluorescence, plate reader and imaging, single point; PvdQ acylase [Pseudomonas aeruginosa LESB58]; purified PvdQ acylase; inhibition, % at 10 µM; actives 0.063% (n = 340,000); AID 488965, 2010; in the data active = inhibition above about 30%, passing the limit was not always enough;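 note: 0% = vehicle neutral wells and 100% = reference inhibitor wells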
FGF22 binding-2: binders of human FGF22 protein, dose response, FGF22 synaptogenesis inhibitor project, biophysical, thermal shift, cherry-pick retest. shares compounds with FGF22 binding-1. recombinant FGF22 thermal shift, SYPRO orange fluorescence. thermal shift activity, °C (ΔTm) at 38 µM. actives 2% (n = 1,000). AID 720646, 2013;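 active = fitted rise in melting shift crosses a set limit at or below the top valid dose tested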
FGF22 TSA DP: binders of human FGF22 protein, dose response, FGF22 synaptogenesis inhibitor project, biophysical, thermal shift, dry powder; Tm shift (activity), % at 38 µM; shares compounds with FGF22 binding-1; Thermal shift assay, SYPRO orange, melting temperature shift; 50 tested, under 10 active; AID 743017, 2013;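 active = compounds whose fitted dose curve of melting temperature shift rises past a set threshold within the tested doses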
SYPRO no-protein: compound-only thermal shift signal without protein, dose response, artefact control for FGF22 binder project, biochemical, cherry-picked samples, RT-PCR instrument | compound-only SYPRO orange thermal shift counter-screen, no protein | actives 2% (n = 1,000) | shares compounds with FGF22 binding-1 | AC50, µM (highest dose often 38 µM);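 active = rising signal whose fitted curve reaches the 0.54 level within the top valid dose, showing a melting point, actives reach about 13 µM in these data; inactive = the rest, including activity in the opposite direction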; note: value is where the raw curve crosses a fixed level and not half-maximal
* marks the source's active call; other numbers are inactive results; i = inactive; . = no result given; [ ] = dose if it differs, or a comment.

SMILES | SIRT5 inh | CDK5 inh | dFosB activator | FGF22 binding-1 | PglD DTNB | PvdQ acylase | FGF22 binding-2 | SYPRO no-protein | others
Cc1noc(C)c1NC(=O)N[C@@H]1C=C[C@H](CC(=O)Nc2ccc(-c3ccccc3)cc2)O[C@@H]1CO | -2.9 | . | . | 1.9* | . | . | 0.018[42 µM] | i
Clc1ccc(Nc2ccc(NCc3ccccc3)nn2)cc1 | 3.8 | -0.7 | 3.1 | 2.3* | . | -14.4 | 0.014 | i | FGF22 TSA DP=0.0
COCC#Cc1ccc2c(c1)O[C@H](CN(C)Cc1ccccc1)[C@@H](C)CN([C@H](C)CO)S2(=O)=O | 0.7 | . | . | -0.2 | 2.8 | . | . | .
COc1ccc(CN(C)C[C@H]2Oc3ccc(NC(=O)Cc4ccccc4)cc3C(=O)N([C@@H](C)CO)C[C@H]2C)cc1 | 3.2 | . | . | 8.9* | 10.0 | . | 0.064 | i
C[C@@H]1CN([C@@H](C)CO)C(=O)c2cc(-c3ccccc3)cnc2O[C@H]1CN(C)C(=O)C1CCCCC1 | -2.4 | . | . | -0.5 | 0.3 | . | . | .
COc1ccc(-c2cn(CC[C@H]3CC[C@H](NC(=O)Nc4ccc(F)cc4)[C@@H](CO)O3)nn2)cc1 | 4.2 | . | . | 1.5* | . | . | 0.056[42 µM] | i
CC(C)CC(=O)n1sc(NC(=O)c2ccccc2)nc1=O | -2.5 | -0.2 | -4.0 | 2.5* | -1.0 | -17.1 | 0.022 | i
O=C(C=Cc1cccs1)c1ccc(Cl)s1 | 3.3 | 0.6 | -1.0 | 0.3 | -4.2 | 4.4 | . | .
CN(C)C(=O)[C@H]1[C@H](CO)[C@H]2Cn3c(ccc(C4=CCCC4)c3=O)[C@H]2N1C(=O)Cc1cccnc1 | -6.6 | . | . | 0.2 | -5.1 | . | . | .
O=C(Cn1cnc2c(nnn2Cc2ccc(F)cc2)c1=O)Nc1cccc(F)c1 | -8.1 | -1.0 | 10.7 | 0.0 | . | 0.8 | . | .
CC(=O)Oc1ccc(C(=O)Nc2ccccc2C(=O)N2CCCCC2)cc1 | 0.7 | 0.8 | -7.8 | 1.8* | 3.5 | -7.3 | 0.15 | i
COc1ccc2c(CC(=O)NNC(=O)c3ccc(O)cc3)coc2c1 | . | -0.7 | -1.1 | 1.6* | -5.2 | -16.8 | -0.384 | i
CCC(=O)N1CC2(C1)[C@H](c1ccc(-c3cccc(C)c3)cc1)[C@@H](CO)N2S(C)(=O)=O | -1.1 | . | . | 4.5* | . | . | -0.015 | i
O=C(C[C@@H]1C[C@@H]2c3cc(NS(=O)(=O)c4ccc(F)cc4)ccc3O[C@@H]2[C@@H](CO)O1)NCc1ccc(-c2ccccc2)cc1 | -2.4 | . | . | . | 0.1 | . | . | .
C[C@H]1CN([C@@H](C)CO)S(=O)(=O)c2ccc(C#Cc3ccccc3F)cc2O[C@@H]1CN(C)C(=O)Cc1cccnc1 | 1.7 | . | . | 8.3* | 5.4 | . | 0.111[42 µM] | i
CC(=O)N1[C@@H](CO)[C@@H](c2ccccc2)C12CN(C(=O)c1ccccn1)C2 | -4.9 | . | . | 1.4* | . | . | 0.119[42 µM] | i
C[C@H]1CN([C@@H](C)CO)C(=O)Cc2cc(NC(=O)Nc3cccc4ccccc34)ccc2O[C@H]1CN(C)S(=O)(=O)c1cccs1 | . | . | . | -0.2 | -3.9 | . | . | .
CO[C@H](CN(C)S(=O)(=O)c1cccc(Cl)c1)[C@H](C)CN([C@@H](C)CO)S(=O)(=O)c1cccc(Cl)c1 | 0.0 | . | . | 1.8* | 0.5 | . | 0.12[42 µM] | i
CO[C@H](CN(C)S(=O)(=O)c1cccc(Cl)c1)[C@H](C)CN([C@H](C)CO)S(=O)(=O)c1cccc(Cl)c1 | -5.7 | . | . | 2.0* | 6.9 | . | -0.036[42 µM] | i
Cc1noc(C)c1NC(=O)N(C)C[C@@H]1Oc2ccc(NC(=O)NC(C)C)cc2CC(=O)N([C@H](C)CO)C[C@H]1C | -4.7 | . | . | -0.1 | 3.4 | . | . | .
C[C@H]1CCCCO[C@H](CN(C)C(=O)Nc2ccc3c(c2)OCO3)[C@@H](C)CN([C@@H](C)CO)C(=O)c2cc(NC(=O)CCC(F)(F)F)ccc2O1 | -4.5 | . | . | -0.2 | 2.9 | . | . | .
Cn1c(C(=O)NCCc2c[nH]c3ccccc23)cc2sccc21 | -3.1 | -0.6 | -9.3 | 1.6* | 2.2 | 7.7 | 0.002 | i
COc1ccc2c3c([nH]c2c1)[C@H](CO)N(C(=O)c1ccncc1)CC31CCN(C(=O)C2CCC2)CC1 | 1.7 | . | . | -0.2 | . | . | . | .
CC(C)NC(=O)N(C)C[C@H]1Oc2ccc(NC(=O)CCCN(C)C)cc2C(=O)N([C@@H](C)CO)C[C@H]1C | 0.7 | . | . | -0.2 | 7.3 | . | . | .
c1cc2c3c(cccc3c1)NC1(CCC3(CC1)Nc1cccc4cccc(c14)N3)N2 | -4.5 | 0.6 | -19.4 | 0.2 | -11.8 | -6.5 | . | .
SMILES | SIRT5 inh | CDK5 inh | dFosB activator | FGF22 binding-1 | PglD DTNB | PvdQ acylase | FGF22 binding-2 | SYPRO no-protein | others
CCN1/C(=C2\C(=O)N(C)C(=S)N2c2ccccc2)C=Cc2ccccc21 | 0.7 | 2.3 | -1.8 | -0.5 | -5.0 | 4.5 | . | .
CO[C@H]1CN(C)C(=O)c2cc(NC(=O)c3cc(C)on3)ccc2OC[C@H](C)N(C(C)=O)C[C@@H]1C | 0.7 | . | . | -0.5 | 1.2 | . | . | .
S=C(NCCN1CCOCC1)Nc1ccc(-c2nc3ccccc3[nH]2)cc1 | 2.4 | -0.8 | -0.4 | 2.2* | . | -2.7 | -0.277 | i
O=C(C[C@@H]1CC[C@@H]2[C@H](COC[C@@H](O)CN2C(=O)Nc2cccc(F)c2)O1)NCc1ccccc1F | 4.5 | . | . | -0.4 | -4.8 | . | . | .
O=C(Nc1nccs1)c1ccc(S(=O)(=O)NCc2cccs2)cc1 | -1.3 | 1.5 | -6.5 | 1.4* | 0.1 | -0.9 | -0.055 | i
CCCn1c(SCc2nc3ccccc3s2)n[nH]c1=O | -1.3 | 0.9 | -5.7 | 0.0 | . | 3.8 | . | .
CN1CCC(C)(C(=O)Nc2cccc3c2CCCC3)C1 (configuration not stated) | 1.4 | . | . | 18.6* | -1.8 | . | 0.001 | i
C[C@@H]1CN([C@H](C)CO)C(=O)c2ccccc2-c2ccccc2CO[C@H]1CN(C)C(=O)[C@H](C)c1ccccc1 | -0.8 | . | . | 0.1 | -1.5 | . | . | .
